Test results as given in the supplement of paper PMC6555819.

Tests used:
Test in all cases: PBM binding z-score (relative to random genomic background probes); higher = stronger binding; sequences stand for … in GC…GCGATTGACAGCGTAGAATGAAGG
[1] = tested on: FXR:RXRa (NR concentration 270 nM, RXRa partner concentration 90 nM)
How it was run: (§1)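 Regression normalization was applied to scanned fluorescence from custom Agilent 4×180K protein-binding microarrays. Before scanning, arrays were incubated 1 h with ligand-free nuclear receptor dimers, and binding was detected with antibodies against each partner (one per run). Binding z-scores use the random background probes as reference.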

[2] = tested on: LXRa:RXRa (NR concentration 270 nM, RXRa partner concentration 90 nM)
How it was run: as §1

[3] = tested on: LXRa homodimer (NR concentration 270 nM)
How it was run: as §1

[4] = tested on: LXRb:RXRa (NR concentration 270 nM, RXRa partner concentration 90 nM)
How it was run: as §1

[5] = tested on: LXRb homodimer (NR concentration 270 nM)
How it was run: as §1

[6] = tested on: PPARa:RXRa (NR concentration 270 nM, RXRa partner concentration 90 nM)
How it was run: as §1

[7] = tested on: PPARg:RXRa (NR concentration 180 nM, RXRa partner concentration 90 nM)
How it was run: as §1

[8] = tested on: PPARg:RXRa 270nM:90nM, anti-RXR (NR concentration 270 nM, RXRa partner concentration 90 nM)
How it was run: as §1

[9] = tested on: PPARg:RXRa 30nM:10nM, anti-RXR (NR concentration 30 nM, RXRa partner concentration 10 nM)
How it was run: as §1

[10] = tested on: PPARg:RXRa 90nM:30nM, anti-RXR (NR concentration 90 nM, RXRa partner concentration 30 nM)
How it was run: as §1

| Sequence | PBM binding z-score [1] | PBM binding z-score [2] | PBM binding z-score [3] | PBM binding z-score [4] | PBM binding z-score [5] | PBM binding z-score [6] | PBM binding z-score [7] | PBM binding z-score [8] | PBM binding z-score [9] | PBM binding z-score [10] |
| --- | --- | --- | --- | --- | --- | --- | --- | --- | --- | --- |
| CGTCCAAGGTCATACGAGGTCAGTGAAGACAGAT | 7.86 | 7.57 | 5.5 | 6.63 | 1.78 | 5.87 | 5.57 | 5.9 | 2.88 | 4.6 |
| GCTGCTAGGTCAACTGAAGGTCAGCTAAAGCTCG | 5.14 | 4.92 | 4.01 | 3.69 | 0.218 | 4.26 | 3.73 | 4.61 | 1.03 | 3.19 |
| TCTGCTATGTCAACGATGGTCAGCTAATCTGCTA | -0.367 | -0.339 | -1.07 | -0.513 | -0.553 | -0.269 | -0.313 | 0.46 | 1.01 | 0.668 |
| ATAGGTAGGTTAGGGTCATTCAGAAAGTAGGGAA | 5.28 | 4.39 | 2.09 | 4.8 | 2.83 | 5.26 | 5.56 | 4.89 | 2.63 | 4.2 |
| TAGCCAAGGTCAGATCGGGCCAGTATACGCTATA | 5.26 | 3.12 | -0.0844 | 2.55 | 0.145 | 3.85 | 1.88 | 2.35 | 0.514 | 1.53 |
| TCTAGCTGGTCAAAGGTCACACACTCGAAATGCG | 5.6 | 6.17 | 3.41 | 5.31 | 0.629 | 6.34 | 10.5 | 9.37 | 9.91 | 10.1 |
| ATCGAAAGGTCGAAGGTCAGTATACCCACCCGAA | 5.6 | 4.68 | 1.05 | 4.53 | 0.966 | 5.61 | 6.96 | 6.43 | 3.83 | 5.97 |
| ATCGAAAGGTCGACGAGGTGAGTATGCACCGTTT | 4.61 | 3.13 | -0.377 | 2.5 | 0.258 | 4.53 | 2.51 | 3.05 | 0.831 | 1.92 |
| CGTCTAAGTTCAAGGTAACGTAACAGAAAGCAGC | 4.08 | 3.47 | 1.01 | 2.01 | 0.51 | 3.18 | 1.39 | 2.11 | 0.885 | 1.69 |
| CACACTAGGTCAAGAGGTCAAAGTCCGCTTCCCG | 7.5 | 6.61 | 7.43 | 5.8 | 2.67 | 6.33 | 9.41 | 7.85 | 7.67 | 8.14 |
| CGACCTAGGTCACCAGGACAGTGAAGAGGTTGGA | 4.89 | 2.91 | -0.161 | 2.09 | -0.881 | 4.22 | 5.25 | 4.5 | 1.21 | 3.13 |
| CGAACTAGGTCACCTGGACAGTGAAGAGGTTGGA | 3.92 | 2.38 | 0.0453 | 1.79 | -0.443 | 5 | 8.13 | 6.5 | 4.2 | 5.86 |
| CGAACTAAGTCATCCAGGACAGTGAATACATTGA | 0.0178 | -0.0444 | 0.135 | -0.252 | -0.311 | 0.0393 | 0.532 | 0.277 | 0.283 | 0.237 |
| ATCTAAAGGTCGAAGGTGAGTATACCCACCCGAA | 4.51 | 4.47 | 0.846 | 3.2 | 1.12 | 4.71 | 5.11 | 5.19 | 2.76 | 4.36 |
| CCAGAAAGGTGAAAGGTAACTCAGTCTGGTACGC | 2.31 | 2.14 | -0.21 | 2.12 | -0.446 | 5.13 | 6.55 | 6.26 | 4.77 | 6.27 |
| CGAACTAGTTCAAAGGACAGTGAAAGGCGACGTA | -0.112 | -0.0127 | -0.428 | -0.231 | -0.842 | 1.62 | 2.23 | 3.51 | 1.75 | 3.25 |
| CGAACTAGGTCAAAGGACAGCGAAAGGCGACGTA | 4.22 | 2.78 | -0.185 | 1.94 | -0.366 | 5.76 | 10.8 | 8.88 | 9.93 | 10.3 |
| ATCGAAAGGTCGTGAGGTGACTATACAGAAAGGC | 5.54 | 4.2 | 0.422 | 3.45 | 0.557 | 5.49 | 4.59 | 4.64 | 1.98 | 3.39 |
| CGAACTAGGTCAAAGGACTGTGAAAGGCGACGTA | 3.86 | 2.36 | -0.238 | 1.58 | -0.452 | 4.89 | 9.38 | 7.84 | 7.28 | 8.69 |
| CGACCTAGGTCAAAGGACAGTGAAAGGCGACGTA | 5.01 | 3.27 | -0.141 | 2.32 | -0.298 | 4.33 | 5.72 | 5.68 | 3.14 | 4.92 |
| ATATGTAGGTTAGGGTAATTCAGAAAGTAGGGAA | 1.61 | 1.22 | 0.994 | 1.87 | 1.03 | 3.31 | 4.75 | 3.91 | 2.13 | 3.13 |
| CCTTGCGGGTCACTGACAGGTTATAGCATTTGGA | 4.69 | 3.74 | 0.0362 | 2.95 | -0.459 | 5.05 | 5.18 | 4.76 | 1.63 | 3.47 |
| TTACCAAGGTTAAAGGTCGTTGATGCACGCCTTG | 4.98 | 5.1 | 1.51 | 4.06 | 0.439 | 5.64 | 7.98 | 8.34 | 8.79 | 8.95 |
| CGTCCAAGGTCAGAGAGGTCACTGAATGCCGAGT | 6.61 | 5.79 | 4.5 | 5.36 | 0.485 | 5.61 | 4.58 | 5.36 | 1.92 | 4.08 |
